ABCB6 inh MLPCN: ABCB6 transporter inhibitors, primary screen, K562-ABCB6 cells, flow cytometry, MLPCN library; ATP-binding cassette sub-family B member 6 (Homo sapiens), Q9NP58; K562-ABCB6 porphyrin accumulation, 1 h; active compounds read low; fluorescence ratio to DMSO, % at 10 µM; actives 0.19% (n = 360,000);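 active = fluorescence ratio to DMSO below 75%, the collection mean minus 3 SD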;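 note: signal is porphyrin accumulated inside mitochondria; 100% equals median channel fluorescence of DMSO control wells; lower ratio means ABCB6 inhibition with less porphyrin fluorescence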
iPSC survival up: enhancers of single-cell hiPSC survival, primary screen, ATPlite luminescence; survival enhancement, % at 20 µM; actives 0.044% (n = 360,000); 100% = ROCK inhibitor wells, 0% = DMSO; in the data active = survival enhancement above about 18%;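 note: cells exposed to compounds for 16 hours before the ATP read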
ANO1 block: TMEM16A chloride channel inhibitors, primary screen, cell-based, HTS; HEK293 TMEM16A/YFP iodide influx fluorescence, ionomycin; normalized B-score (activity score, 25-100; higher = stronger inhibition) at 10 µM; actives 1.2% (n = 310,000); AID 588511, 2011;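 active = ratio plate-corrected score three or more library SD toward inhibition, starting fluorescence score within five deviations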;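 note: score derived from kinetic fluorescence span divided by baseline fluorescence per well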
ANO1 activ: TMEM16A chloride channel activators or potentiators, primary screen, cell-based, HTS | HEK293 TMEM16A/YFP-H148Q/I152L, iodide quench fluorescence; active compounds read low | actives 0.3% (n = 340,000) | Anoctamin-1 (Mus musculus), Q8BHY3 | B-score at 10 µM;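 active = fluorescence-ratio B-score plate-corrected deviation score at least 3 library SD below zero, with starting fluorescence score within 5 deviations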;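 note: channel opened by trigger with iodide after compound preincubation; score built on the fluorescence ratio of max minus min over baseline; more negative score means more quench and so TMEM16A activation or potentiation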
DAGLB inh: DAGLB lipase inhibitors, primary screen, biochemical, fluorescence, HTS. inhibition, % at 5.17 µM. HEK293T DAGLB membrane lysate, EnzChek fluorogenic substrate. AID 504411, 2011. actives 0.059% (n = 340,000); in the data active = inhibition above about 34%;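 note: 0% = enzyme with vehicle and 100% = wells lacking enzyme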
TMEM16A reconf: TMEM16A chloride channel inhibitors, confirmation, cell-based, re-confirmation; shares compounds with ANO1 block; HEK293 TMEM16A/YFP-H148Q, iodide quench fluorescence; ionomycin added to raise cell calcium; inhibition, % at 10 µM; actives 39% (n = 2,300); AID 652189, 2013;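 active = mean duplicate percent inhibition, scaled so buffer wells are 0 and the reference blocker 100, over three buffer SD above buffer mean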
HEK293 Ca mobil: calcium mobilization in TMEM16A/YFP HEK293 cells, confirmation, counter-screen for TMEM16A inhibitor project | shares compounds with ANO1 block | Fluo4 calcium mobilization | calcium response (% of ionomycin), % at 10 µM | actives 2% (n = 2,300);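 active = duplicate-averaged calcium signal over 20% of the ionomycin maximum, relative to buffer baseline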;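 note: each well's signal is peak minus trough fluorescence divided by its pre-addition baseline; 0% = buffer wells and 100% = ionomycin wells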
Parental YFP cnt: iodide YFP quench changes in parental YFP-HEK293, counter-screen for TMEM16A inhibitor project, cell-based | shares compounds with ANO1 block | ionomycin | YFP ratio F(max-min)/F0 at 10 µM | 2,300 tested, under 10 active | AID 652233, 2013;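 active = yellow fluorescent protein signal ratio exceeding the buffer control mean by over 5 SD of those controls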;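 note: ratio is mean of duplicate wells from kinetic YFP trace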
ClC-1 inh: ClC-1 chloride channel inhibition, selectivity assay for TMEM16A inhibitor project, cell-based, voltage-dependent ClC-1 | CHO ClC-1-YFP, iodide influx fluorescence quench; iodide control reads 0, buffer control 100 | AID 652236, 2013 | ratio percent, % at 10 µM | 2,300 tested, under 10 active | shares compounds with ANO1 block;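 active = duplicate-mean ratio percent above the mean of iodide-only control wells, which defines zero, plus 5 of their SD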;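 note: higher percent means stronger block of ClC-1 iodide influx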
Active calls of the source: *; i = inactive; / = not tested or not shown. This is a sample that favours compounds with a hit; in the whole collection about 1.5% have one here.

SMILES | ABCB6 inh MLPCN | iPSC survival up | ANO1 block | ANO1 activ | DAGLB inh | TMEM16A reconf | HEK293 Ca mobil | Parental YFP cnt | ClC-1 inh
Nc1ccc(CCS(N)(=O)=O)cc1 | 109 | 4 | 25* | i | 0 | i | i | -0.89 | -2
FC(F)(F)c1cnc(N2CCCN(C(=S)Nc3ccccc3)CC2)c(Cl)c1 | 94 | -1 | 100* | i | -11 | 33%* | i | -0.85 | -8
Cn1cc(CNC(=O)c2cc(COc3ccc4c(c3)CCCC4)on2)cn1 | 91 | -1 | 25* | i | -1 | i | i | -1.1 | -8
CC1=NN(c2nc(-c3ccc(C)cc3)cs2)C(=O)C1N=Nc1ccc2ccccc2c1 (stereo unspecified) | 97 | -2 | i | i | 2 | / | / | / | /
O=C(NCc1n[nH]c(=S)n1-c1ccc(Cl)c(Cl)c1)c1ccc(S(=O)(=O)N2CCCCC2)cc1 | 93 | 0 | i | i | 6 | / | / | / | /
C=CCOc1ccccc1CN1CCC(n2nccc2NC(=O)C2CC2)CC1 | 98 | 0 | / | i | 2 | / | / | / | /
Cc1ccc([N+](=O)[O-])cc1S(=O)(=O)Nc1ccc(C(=O)NCC2CCCO2)cc1 (stereo unspecified) | 105 | 1 | / | i | -3 | / | / | / | /
COc1cccc(NC(=O)c2nc(S(C)(=O)=O)ncc2Cl)c1 | 96 | 0 | i | i | -3 | / | / | / | /
Cc1ccnc(NC(=S)N2CCN(c3cccc(C(F)(F)F)c3)CC2)c1 | 93 | 0 | 25* | i | -2 | 18%* | i | -1.1 | -12
CCOC(=O)c1c(NC(=O)C(C)N2CCN(C(=O)c3ccco3)CC2)sc2c1CCCC2 (stereo unspecified) | 99 | -2 | 25* | i | -3 | i | i | -1.2 | -13
Cc1cc(C(=O)Nc2ccon2)ccc1[N+](=O)[O-] | 101 | 0 | i | i | / | / | / | / | /
Cc1cc2cc(CNC(=O)C3CC3)ccc2n1C | 93 | 1 | 100* | i | -2 | i | i | -1 | -8
CC(C)(C)c1cc(C(c2cccnc2)N2CCN(CCO)CC2)cc(C(C)(C)C)c1O (stereo unspecified) | 97 | -2 | 100* | i | 7 | 68%* | i | -1.1 | -42
CC1CCN(c2ccc3nnc(CCC(=O)Nc4ccc(F)cc4)n3n2)CC1 | 100 | 0 | i | i | -1 | / | / | / | /
CN(CC(=O)Nc1ccccc1Br)C(=O)c1cc([N+](=O)[O-])ccc1N1CCOCC1 | 322 | 0 | i | i | 0 | / | / | / | /
O=S(=O)(Nc1ccc2cn[nH]c2c1)c1ccc(Cl)cc1 | 110 | 0 | i | i | 2 | / | / | / | /
O=C(NCc1ccccn1)c1cn(CCc2ccccc2)nn1 | 89 | -4 | i | / | 0 | / | / | / | /
CC(=O)c1cccc(NS(=O)(=O)c2ccc(-c3cnc(C4CC4)o3)cc2)c1 | 96 | 1 | 25* | i | -2 | 16%* | i | -1 | -17
